Assay results as given in PubChem BioAssay (NCI).
Where “and” joins values, the source holds several entries; their conditions need not be identical. Identical values can stand only once. About 83,000 compounds went through this panel and 20% of them were active in at least one assay; those are over-represented in the sample as a whole.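 Growth was measured after 48 h exposure to one concentration of compound in 96-well plates. Values under 10 count as active.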 Values without a mark were called inactive. Calls of active or inactive are those of the source.

What follows are molecules tested on MDA-MB-468 breast (assay: NCI-60 one-dose screen, 48 h (100 = growth as untreated, 0 = no growth, -100 = all killed)). Conditions: 10 µM unless noted.
For `Cc1cc(/C=C/c2ccc3cc(N(C)C)ccc3[n+]2C)c(C)n1-c1ccccc1`, the growth was -81.9% (active). `O=C(Nc1cc(F)cc2cccnc12)c1cnc(N2CCOCC2)cn1` gave a growth of 18.5%. In the case of `O=C(N/N=C/c1ccc(Br)s1)c1[nH]c2ccc(Br)cc2c1-c1ccccc1`, the growth was -5.18% (active). Work on `COc1ccc(Cn2cc3c(c2-c2ccccc2)CCc2cnoc2-3)cc1N` yielded a growth of 10.4%. For `N#Cc1cnc2ccc(-c3cnc4n[nH]nc4c3)cc2c1N1CCc2cc(F)c(Cl)cc21`, the growth was -13.9% (active). `Cn1c(=O)c2[nH]c(CC(=O)O)nc2n(C)c1=O` was tested, and the growth was 107%. In the case of `CC1(C)NCCC[C@]2(C)[C@H]3C=CC4=C5C[C@](C)(CO)CC[C@]5(C)CC[C@@]4(C)[C@]3(C)CC[C@@H]12`, the growth was -79.5% [100 µM] (active). `O=C1CCC(N2C(=O)c3cccc(NCCCCCCOc4ccc(Nc5nccc(Nc6ccccc6)n5)cc4)c3C2=O)C(=O)N1` (configuration not stated) was tested, and the growth was 49.3%. For `Cc1cc(NS(=O)(=O)c2ccc(N=Nc3cc(N=Nc4ccc(S(=O)(=O)Nc5cc(C)nc(C)n5)cc4)c4c(NC(=O)C(Cl)Cl)cccc4c3OC(=O)C(Cl)Cl)cc2)nc(C)n1` (tested in a mixture with another compound), the growth was 103% and 78.5%. With `CS(=O)(=O)Nc1cccc(-c2ccc3ncnc(Nc4cncc(Cl)c4)c3c2)c1` the growth was -39.5% (active). With `CCCCCCCCCCCCCCCC1=NC(C)(C)CN1C(C)C` the growth was -58.8% (active). For `O=C(N/N=C/c1ccccc1O)C(=O)Nc1ccc(F)cc1`, the growth was 33%.
